For two sequences, binding signal results are on record in publication PMC7862700, “An all-to-all approach to the identification of sequence-specific readers for epigenetic DNA modifications on cytosine”.

Common to all, as to assay: DAPPL (digital affinity profiling via proximity ligation, sequencing); 10 mM Tris-HCl pH 7.5, 50 mM NaCl, 1 mM DTT, 4% glycerol, room temperature, 30 min; GST-TFs on glutathione beads, 16-mer random dsDNA library, 0.1% formaldehyde crosslink after washing; high values mean tight binding
Holding throughout (conditions): protein: recombinant; tags: N-terminal GST; dsDNA, one strand shown

In test [1] the target is T1, FLI1 (Homo sapiens, UniProt Q01543 1-452).
T1 sequence: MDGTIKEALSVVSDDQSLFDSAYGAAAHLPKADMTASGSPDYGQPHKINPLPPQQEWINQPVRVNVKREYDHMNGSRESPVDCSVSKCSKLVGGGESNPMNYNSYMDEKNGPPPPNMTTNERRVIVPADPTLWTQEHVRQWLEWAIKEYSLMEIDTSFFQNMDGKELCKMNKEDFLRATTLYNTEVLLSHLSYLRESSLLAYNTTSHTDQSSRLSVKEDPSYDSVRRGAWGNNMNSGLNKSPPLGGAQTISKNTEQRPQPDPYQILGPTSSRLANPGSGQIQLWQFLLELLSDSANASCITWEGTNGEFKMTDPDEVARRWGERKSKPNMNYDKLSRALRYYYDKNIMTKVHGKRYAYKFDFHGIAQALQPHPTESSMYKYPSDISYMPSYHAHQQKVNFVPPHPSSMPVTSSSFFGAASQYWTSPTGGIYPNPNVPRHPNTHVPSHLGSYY
Put shortly: (§1)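 Each value of binding signal is a hexamer's read frequency for a factor divided by the same hexamer's frequency in the tag-only sample. Barcoded, bead-captured GST fusions of human transcription factors made in yeast were pooled with that sample and incubated with 200 nmole of a random double-stranded 16-mer DNA library in Tris/NaCl/DTT/glycerol buffer at room temperature for 30 min. Washing, 0.1% formaldehyde crosslinking, proximity ligation, PCR and Illumina NextSeq500 sequencing followed.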

Test [2] has as its target T2, ELK1 (Homo sapiens, UniProt P19419 1-428).
T2 sequence: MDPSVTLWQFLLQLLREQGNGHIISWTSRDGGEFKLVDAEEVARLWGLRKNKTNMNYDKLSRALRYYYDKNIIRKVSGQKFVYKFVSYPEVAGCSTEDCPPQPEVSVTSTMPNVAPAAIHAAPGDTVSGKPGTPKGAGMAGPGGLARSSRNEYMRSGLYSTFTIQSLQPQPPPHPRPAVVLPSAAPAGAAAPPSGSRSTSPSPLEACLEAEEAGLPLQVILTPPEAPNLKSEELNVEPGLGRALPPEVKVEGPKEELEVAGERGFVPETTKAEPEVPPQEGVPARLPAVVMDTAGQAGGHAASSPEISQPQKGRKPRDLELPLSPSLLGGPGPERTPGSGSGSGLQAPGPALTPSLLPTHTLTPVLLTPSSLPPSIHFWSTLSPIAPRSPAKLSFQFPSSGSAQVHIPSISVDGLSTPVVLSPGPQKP
Summed up:
as §1

Test [3] has as its target T3, ERG (Homo sapiens, UniProt P11308 1-479).
T3 sequence: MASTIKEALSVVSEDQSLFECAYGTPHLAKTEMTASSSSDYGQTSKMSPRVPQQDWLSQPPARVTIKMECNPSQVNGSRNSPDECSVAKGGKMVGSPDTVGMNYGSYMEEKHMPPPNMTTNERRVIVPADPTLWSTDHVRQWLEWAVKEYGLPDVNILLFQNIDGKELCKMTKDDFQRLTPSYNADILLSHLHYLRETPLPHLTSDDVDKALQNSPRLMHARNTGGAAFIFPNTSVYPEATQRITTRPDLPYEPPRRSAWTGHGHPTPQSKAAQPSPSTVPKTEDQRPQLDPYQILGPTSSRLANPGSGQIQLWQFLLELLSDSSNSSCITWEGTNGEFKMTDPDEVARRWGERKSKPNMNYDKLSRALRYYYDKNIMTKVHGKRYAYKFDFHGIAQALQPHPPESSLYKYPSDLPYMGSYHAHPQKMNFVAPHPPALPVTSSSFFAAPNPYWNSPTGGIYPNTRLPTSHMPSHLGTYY
Put shortly:
as §1

Test [4] deals with T4, EHF (Homo sapiens, UniProt Q9NZC4 1-300).
T4 sequence: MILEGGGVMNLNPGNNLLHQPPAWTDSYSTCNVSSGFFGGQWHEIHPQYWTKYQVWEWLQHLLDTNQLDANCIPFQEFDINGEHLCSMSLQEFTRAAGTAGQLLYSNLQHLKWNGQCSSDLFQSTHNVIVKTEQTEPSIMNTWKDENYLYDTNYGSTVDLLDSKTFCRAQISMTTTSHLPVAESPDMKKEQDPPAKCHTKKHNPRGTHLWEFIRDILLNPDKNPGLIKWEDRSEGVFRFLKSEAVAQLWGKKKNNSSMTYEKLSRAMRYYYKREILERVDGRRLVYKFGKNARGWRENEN
Put shortly:
as §1

Test [5] deals with SPIB (Homo sapiens, UniProt Q01892 1-262). Summed up:
as §1

Test [6] concerns the target T5, FEV (Homo sapiens, UniProt Q99581 1-238).
T5 sequence: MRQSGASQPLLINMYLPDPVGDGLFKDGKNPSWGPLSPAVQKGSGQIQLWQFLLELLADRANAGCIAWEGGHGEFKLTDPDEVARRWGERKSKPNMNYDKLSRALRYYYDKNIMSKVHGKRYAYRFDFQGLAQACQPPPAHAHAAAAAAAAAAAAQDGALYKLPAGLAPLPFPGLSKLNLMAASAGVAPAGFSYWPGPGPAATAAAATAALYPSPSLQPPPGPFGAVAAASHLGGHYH
Summed up: as §1

Test [7] has as its target T6, SPIC (Homo sapiens, UniProt Q8N5J4 1-248).
T6 sequence: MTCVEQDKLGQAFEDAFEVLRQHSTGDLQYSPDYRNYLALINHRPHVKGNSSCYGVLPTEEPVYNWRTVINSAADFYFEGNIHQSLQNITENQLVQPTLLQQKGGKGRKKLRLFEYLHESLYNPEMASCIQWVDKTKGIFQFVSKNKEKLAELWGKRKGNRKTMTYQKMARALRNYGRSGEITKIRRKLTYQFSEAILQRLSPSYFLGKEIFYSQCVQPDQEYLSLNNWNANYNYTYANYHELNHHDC
Put shortly:
as §1

Test [8] addresses T7, ELK4 (Homo sapiens, UniProt P28324-2 1-405).
T7 sequence: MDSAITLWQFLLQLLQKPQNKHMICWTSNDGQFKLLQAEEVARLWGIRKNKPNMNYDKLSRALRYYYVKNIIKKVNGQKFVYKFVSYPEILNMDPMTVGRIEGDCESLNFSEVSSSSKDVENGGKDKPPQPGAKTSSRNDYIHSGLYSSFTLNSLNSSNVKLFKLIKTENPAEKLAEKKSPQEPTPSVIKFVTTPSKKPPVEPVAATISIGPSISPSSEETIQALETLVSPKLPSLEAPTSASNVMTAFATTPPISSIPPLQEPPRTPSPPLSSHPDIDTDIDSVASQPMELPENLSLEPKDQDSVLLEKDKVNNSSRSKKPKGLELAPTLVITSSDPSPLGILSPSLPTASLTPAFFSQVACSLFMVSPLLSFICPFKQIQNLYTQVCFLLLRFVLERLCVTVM
Summed up: as §1

The target in test [9] is T8, ETV7 (Homo sapiens, UniProt Q9Y603 1-341).
T8 sequence: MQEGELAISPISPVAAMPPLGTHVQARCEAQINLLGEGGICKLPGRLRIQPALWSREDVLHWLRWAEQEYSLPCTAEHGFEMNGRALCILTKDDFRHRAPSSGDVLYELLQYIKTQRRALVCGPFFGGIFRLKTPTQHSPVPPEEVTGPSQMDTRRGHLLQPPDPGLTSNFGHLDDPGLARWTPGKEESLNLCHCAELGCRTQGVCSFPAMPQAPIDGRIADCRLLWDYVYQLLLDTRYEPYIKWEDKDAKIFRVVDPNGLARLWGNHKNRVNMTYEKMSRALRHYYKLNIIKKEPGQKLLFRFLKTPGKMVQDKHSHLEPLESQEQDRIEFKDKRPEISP
Summed up: as §1

The target in test [10] is T9, ETV3 (Homo sapiens, UniProt P41162-2 1-143).
T9 sequence: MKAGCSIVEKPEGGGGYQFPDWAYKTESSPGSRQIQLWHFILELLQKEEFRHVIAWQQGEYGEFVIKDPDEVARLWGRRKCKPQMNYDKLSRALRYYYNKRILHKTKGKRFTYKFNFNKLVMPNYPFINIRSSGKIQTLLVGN
Put shortly: as §1

The target in test [11] is ELF1 (Homo sapiens, UniProt P32519 1-619). Put shortly:
as §1

In test [12] the target is SPI1 (Homo sapiens, UniProt P17947 1-270). Put shortly: as §1
Test [13] has as its target T10, ELK3 (Homo sapiens, UniProt P41970 1-407).
T10 sequence: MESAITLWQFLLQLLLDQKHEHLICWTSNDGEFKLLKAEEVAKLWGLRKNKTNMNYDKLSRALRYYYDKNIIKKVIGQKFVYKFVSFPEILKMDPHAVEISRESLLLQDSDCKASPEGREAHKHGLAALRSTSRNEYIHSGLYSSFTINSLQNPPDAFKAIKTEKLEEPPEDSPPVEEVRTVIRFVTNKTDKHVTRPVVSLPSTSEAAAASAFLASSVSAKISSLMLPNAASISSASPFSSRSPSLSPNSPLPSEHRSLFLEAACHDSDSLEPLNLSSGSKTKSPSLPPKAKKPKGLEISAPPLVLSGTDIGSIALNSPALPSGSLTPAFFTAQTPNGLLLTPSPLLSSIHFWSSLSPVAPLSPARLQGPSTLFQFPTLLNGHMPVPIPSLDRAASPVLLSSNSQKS
Summed up:
as §1

In test [14] the target is ELF4 (Homo sapiens, UniProt Q99607 1-663). Summed up:
as §1

The target in test [15] is T11, ETV2 (Homo sapiens, UniProt O00321 1-342).
T11 sequence: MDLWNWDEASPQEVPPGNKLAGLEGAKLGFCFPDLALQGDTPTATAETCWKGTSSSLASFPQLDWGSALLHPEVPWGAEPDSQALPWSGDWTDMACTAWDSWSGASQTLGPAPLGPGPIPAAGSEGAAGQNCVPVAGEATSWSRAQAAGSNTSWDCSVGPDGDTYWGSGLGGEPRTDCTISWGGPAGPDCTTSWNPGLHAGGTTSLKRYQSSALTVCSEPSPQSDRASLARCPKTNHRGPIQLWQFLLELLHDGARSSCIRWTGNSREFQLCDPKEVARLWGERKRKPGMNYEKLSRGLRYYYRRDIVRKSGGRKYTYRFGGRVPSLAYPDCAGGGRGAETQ
Summed up: as §1

Test [16] deals with T12, ETV3L (Homo sapiens, UniProt Q6ZN32 1-361).
T12 sequence: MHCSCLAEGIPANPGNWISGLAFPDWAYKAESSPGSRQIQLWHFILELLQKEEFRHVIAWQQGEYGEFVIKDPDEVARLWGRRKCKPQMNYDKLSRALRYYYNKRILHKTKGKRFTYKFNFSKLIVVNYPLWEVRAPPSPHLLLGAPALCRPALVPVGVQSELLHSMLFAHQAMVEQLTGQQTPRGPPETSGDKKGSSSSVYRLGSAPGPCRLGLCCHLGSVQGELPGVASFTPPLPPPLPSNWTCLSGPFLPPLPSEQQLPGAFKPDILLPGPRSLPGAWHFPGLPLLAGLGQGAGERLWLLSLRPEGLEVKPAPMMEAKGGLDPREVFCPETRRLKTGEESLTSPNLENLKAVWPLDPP
Put shortly: as §1

Test [17] concerns the target ETV6 (Homo sapiens, UniProt P41212 1-452). Summed up:
as §1

Chain of SPIB (Q01892 whole entry): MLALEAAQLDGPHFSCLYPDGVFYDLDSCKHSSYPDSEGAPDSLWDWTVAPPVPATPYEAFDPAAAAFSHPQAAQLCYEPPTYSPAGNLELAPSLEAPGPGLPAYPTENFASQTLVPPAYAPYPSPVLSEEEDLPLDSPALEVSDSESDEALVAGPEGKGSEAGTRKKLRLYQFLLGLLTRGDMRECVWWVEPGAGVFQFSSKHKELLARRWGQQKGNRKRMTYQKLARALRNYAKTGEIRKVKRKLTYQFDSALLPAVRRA
Chain of ELF4 (Q99607 whole entry): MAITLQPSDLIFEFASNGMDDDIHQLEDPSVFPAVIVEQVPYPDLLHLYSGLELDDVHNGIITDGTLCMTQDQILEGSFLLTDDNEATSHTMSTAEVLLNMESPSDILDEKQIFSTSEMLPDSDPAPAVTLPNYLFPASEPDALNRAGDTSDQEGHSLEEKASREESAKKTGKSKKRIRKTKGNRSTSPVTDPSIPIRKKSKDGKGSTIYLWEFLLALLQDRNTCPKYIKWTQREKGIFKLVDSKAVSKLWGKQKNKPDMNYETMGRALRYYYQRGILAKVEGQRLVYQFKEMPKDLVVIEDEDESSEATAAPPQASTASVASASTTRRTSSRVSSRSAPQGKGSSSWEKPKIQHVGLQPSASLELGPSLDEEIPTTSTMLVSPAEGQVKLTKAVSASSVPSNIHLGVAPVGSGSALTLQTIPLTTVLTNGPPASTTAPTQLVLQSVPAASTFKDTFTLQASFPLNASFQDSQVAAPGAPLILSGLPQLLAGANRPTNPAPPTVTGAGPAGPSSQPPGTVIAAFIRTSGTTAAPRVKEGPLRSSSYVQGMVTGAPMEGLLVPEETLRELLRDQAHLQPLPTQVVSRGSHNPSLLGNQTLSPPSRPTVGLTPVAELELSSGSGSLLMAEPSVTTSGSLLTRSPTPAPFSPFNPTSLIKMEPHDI
Chain of ELF1 (P32519 whole entry): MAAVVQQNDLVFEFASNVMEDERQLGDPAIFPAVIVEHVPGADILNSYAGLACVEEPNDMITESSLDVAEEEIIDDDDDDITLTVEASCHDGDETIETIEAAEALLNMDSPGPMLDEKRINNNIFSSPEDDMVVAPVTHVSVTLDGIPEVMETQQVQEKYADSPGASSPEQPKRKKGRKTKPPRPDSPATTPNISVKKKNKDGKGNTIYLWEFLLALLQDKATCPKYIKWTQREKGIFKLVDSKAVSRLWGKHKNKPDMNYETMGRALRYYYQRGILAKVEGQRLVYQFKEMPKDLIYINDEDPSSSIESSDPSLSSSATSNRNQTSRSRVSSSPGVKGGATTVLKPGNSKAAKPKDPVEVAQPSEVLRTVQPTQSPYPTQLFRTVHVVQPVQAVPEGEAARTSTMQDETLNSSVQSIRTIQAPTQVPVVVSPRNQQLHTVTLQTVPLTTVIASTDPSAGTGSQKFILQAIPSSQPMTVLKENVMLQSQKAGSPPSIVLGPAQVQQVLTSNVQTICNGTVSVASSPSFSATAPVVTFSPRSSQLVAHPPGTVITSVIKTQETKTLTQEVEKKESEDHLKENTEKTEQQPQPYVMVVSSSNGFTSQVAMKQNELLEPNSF
Chain of ETV6 (P41212 whole entry): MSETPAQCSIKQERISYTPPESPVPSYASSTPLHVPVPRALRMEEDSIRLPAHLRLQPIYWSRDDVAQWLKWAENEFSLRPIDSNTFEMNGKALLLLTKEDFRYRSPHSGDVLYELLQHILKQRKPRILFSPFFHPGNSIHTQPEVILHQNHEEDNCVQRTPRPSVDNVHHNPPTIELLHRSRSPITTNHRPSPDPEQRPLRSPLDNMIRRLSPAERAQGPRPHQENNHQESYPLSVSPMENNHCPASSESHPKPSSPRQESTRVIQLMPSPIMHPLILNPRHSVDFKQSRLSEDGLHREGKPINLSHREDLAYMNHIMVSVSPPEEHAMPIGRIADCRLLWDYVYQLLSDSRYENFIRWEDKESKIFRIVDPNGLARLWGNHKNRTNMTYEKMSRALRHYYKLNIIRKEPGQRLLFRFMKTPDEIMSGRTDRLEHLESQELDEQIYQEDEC

In the case of GCAGCC, the binding signal in [1] is 1.01 fold enrichment (6-mer frequency, TF over GST control); in test [2], 1.05 fold enrichment (6-mer frequency, TF over GST control); in [3], 1.04 fold enrichment (6-mer frequency, TF over GST control); in [4] it was 1.03 fold enrichment (6-mer frequency, TF over GST control); in test [5], 1.08 fold enrichment (6-mer frequency, TF over GST control); in test [6], 1.03 fold enrichment (6-mer frequency, TF over GST control). For the same sequence, the binding signal in test [7] was 1.03 fold enrichment (6-mer frequency, TF over GST control); in test [8], 1.11 fold enrichment (6-mer frequency, TF over GST control); in test [9], 1.02 fold enrichment (6-mer frequency, TF over GST control); in [10], 1 fold enrichment (6-mer frequency, TF over GST control).

Consider CATGGC, for which the binding signal in [1] was 1.1 fold enrichment (6-mer frequency, TF over GST control); in [2], 1.02 fold enrichment (6-mer frequency, TF over GST control); in test [3] it was 1.05 fold enrichment (6-mer frequency, TF over GST control); in test [11] it was 1.02 fold enrichment (6-mer frequency, TF over GST control); in [4], 1.02 fold enrichment (6-mer frequency, TF over GST control); in [12], 1.04 fold enrichment (6-mer frequency, TF over GST control). The binding signal in test [13] is 1.04 fold enrichment (6-mer frequency, TF over GST control); in test [6] it was 1.04 fold enrichment (6-mer frequency, TF over GST control); in test [7], 1.05 fold enrichment (6-mer frequency, TF over GST control); in test [14] it was 1.02 fold enrichment (6-mer frequency, TF over GST control); in [15], 1.04 fold enrichment (6-mer frequency, TF over GST control); in test [16] it was 1.02 fold enrichment (6-mer frequency, TF over GST control). Moreover, the binding signal in test [9] is 1.07 fold enrichment (6-mer frequency, TF over GST control); in [10], 1.05 fold enrichment (6-mer frequency, TF over GST control); in test [17], 1 fold enrichment (6-mer frequency, TF over GST control).
